# Assay outcomes as filed in PubChem BioAssay.
# This is a sample that favours compounds with a hit; in the whole collection about 3.2% have one here.
# 12-hLO inh: inhibitors of human 12-lipoxygenase (ALOX12) | Potency, µM (series often up to 57.1 µM), for the others: at the highest dose activity change, negative = inhibition, usual class: inhibitors | P18054 | purified 12-hLO, xylenol orange hydroperoxide absorbance | 150,000 compounds, 0.12% hits; further: potency means the concentration at half of the fitted maximal effect; nearly all actives have a fitted effect of over 55% in size
#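 Lipoxygenase turnover measured by absorbance at 573 and 405 nm after Fe-XO development. Human 12hLO 150 nM, arachidonate 40 uM, pH 7.0 Hepes buffer with detergent; 15 min compound preincubation, 30 min reaction.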
# 15-hLO-2 inh: blocks human 15-lipoxygenase 2 activity; purified 15hLO-2, xylenol orange hydroperoxide absorbance; AID 881; O15296; Potency, µM (doses to about 57.1 µM), for inactives: at the highest dose activity change, negative = inhibition, hits mostly inhibitors; 110,000 compounds, 0.56% hits; further: potency means the concentration at half of the fitted maximal effect; nearly all actives have a fitted effect of over 60% in size
# Target sequence (O15296 whole entry, looked up): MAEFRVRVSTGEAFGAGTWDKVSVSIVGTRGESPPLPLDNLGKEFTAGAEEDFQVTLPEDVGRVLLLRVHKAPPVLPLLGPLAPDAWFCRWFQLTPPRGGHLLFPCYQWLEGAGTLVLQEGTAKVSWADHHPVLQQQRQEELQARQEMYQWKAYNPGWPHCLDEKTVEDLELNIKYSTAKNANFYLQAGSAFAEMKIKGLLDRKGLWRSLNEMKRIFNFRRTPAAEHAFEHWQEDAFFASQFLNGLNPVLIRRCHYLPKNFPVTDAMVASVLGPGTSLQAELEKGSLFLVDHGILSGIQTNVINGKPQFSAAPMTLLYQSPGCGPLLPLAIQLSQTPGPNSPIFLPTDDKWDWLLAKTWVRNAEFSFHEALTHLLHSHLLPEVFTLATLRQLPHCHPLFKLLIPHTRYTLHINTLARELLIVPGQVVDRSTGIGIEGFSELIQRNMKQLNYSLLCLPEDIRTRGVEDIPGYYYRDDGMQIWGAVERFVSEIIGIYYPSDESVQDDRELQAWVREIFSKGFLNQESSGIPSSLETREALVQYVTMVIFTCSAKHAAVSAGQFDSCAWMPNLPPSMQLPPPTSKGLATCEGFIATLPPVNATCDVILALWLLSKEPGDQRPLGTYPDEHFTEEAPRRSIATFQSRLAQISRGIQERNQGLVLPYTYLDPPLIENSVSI
#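 Purified human 15hLO-2 (50 nM) preincubated 15 min with compound, then 45 uM arachidonic acid for 90 min at RT in 25 mM Hepes pH 7.5, 0.01% Triton X-100. Hydroperoxide detected by Fe-xylenol orange; 573/405 nm absorbance ratio.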
# PNC inhibitor: inhibitors of perinucleolar compartment assembly; 140,000 compounds, 3.1% hits; activity change (PNC), negative = inhibition, % at 10 µM; PC3M PTB-GFP, PNC prevalence imaging, 16 h; stronger effect = lower value; AID 2417;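 active means readout at or below -70, meaning at least 70% loss of cells showing the perinucleolar compartment, a nuclear body marking cancer cells; inconclusive means readout between -30 and a set limit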;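 further: plate controls were DMSO wells for no effect and camptothecin positive control wells for full effect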
#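 Compounds are pinned in duplicate onto adhered PC3M cells stably expressing GFP-tagged PTB and incubated 16 h at 37 C. Cells are then fixed, nuclei stained with Hoechst, and PNC-positive cells counted.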
# An asterisk follows results filed as active; ? = inconclusive; . = not tested or not shown; [ ] = remark or other dose. Unless noted, the call rests on the fitted dose curve; in most records, active means well fitted curve in the direction sought with a large enough effect; inconclusive means small, poorly fitted or top-dose-only effect, or another doubt; inactive means no such curve, though single readings can be large; an effect the other way counts as inactive or inconclusive. Unless noted, on the % scale 0 is the no-effect control and ±100 the full control effect.
SMILES,12-hLO inh,15-hLO-2 inh,PNC inhibitor
CON1C(=O)C(=O)N(OC)C2CCCCC21 (stereo unspecified),6%,.,-13
Cc1nc(Nc2nc(CSc3nc4ccccc4[nH]3)cc(=O)[nH]2)nc2ccccc12,1%,.,-97*
COc1cc(NC(=O)c2ccccc2Cl)c(OC)cc1NC(=O)CN1CCOCC1,-3%,1%,-90*
CC(C)P(=O)(c1cccc(C(=O)O)c1)C(C)C,-5%,.,28
c1ccc2cc(NCNc3ccc4ccccc4c3)ccc2c1,1%[11.4 µM],-28%[11.4 µM],.
CC1=[N+]([O-])C(C)(C)C(c2ccc(Br)cc2)=[N+]1[O-],-5%,.,?
Clc1cccc(NCc2nnc(SCc3ccc(Cl)cc3Cl)o2)c1,-8%,.,-119*
O=C(COC(=O)Cn1cnc2ccccc21)NCCc1ccccc1,-1%,-6%,-83*
CC1(C)CCC(=O)N[C@H]1CC(=O)C[C@H]1NC(=O)CCC1(C)C,-1%[11.4 µM],-11%[11.4 µM],.
c1csc(CNc2nc(-c3ccoc3)nc3ccccc23)c1,.,-13%,.
CCOc1ccc2c(c1)OC(c1ccc(OC)cc1)(C(F)(F)F)NC2=O (stereo unspecified),-1%,.,-92*
CC/C(=N\NC(=O)c1ccc(CN(C)S(=O)(=O)c2ccc(C)cc2)cc1)c1ccc(OC(F)F)cc1,-1%,.,54
CCc1ccc(OCC(=O)N(C)C2CCS(=O)(=O)C2)cc1 (stereo unspecified),7%,-11%,3
CCOC(=O)C1CCCN(C(=O)CC(c2ccccc2)c2ccccc2)C1 (stereo unspecified),-1%,.,-100*
COc1ccc(Oc2ncc3nc(-c4cc(F)cc(F)c4)c(=O)n(CCC#N)c3n2)cc1,-3%,-10%,.
O=C(CCNC(=O)Cn1ccc2ccccc2c1=O)NCCc1ccccc1Cl,21%,.,176
O=C1C2=C(Nc3cc([N+](=O)[O-])ccc3N2)O[C@@H]1c1c[nH]c2ccc(COc3ccccc3)cc12,4%[11.4 µM],3%[11.4 µM],.
Cc1nn(C)c(C(=O)NNC(=S)Nc2ccc(F)cc2)c1[N+](=O)[O-],3%,0%,-2
N#CC1=C(N)Oc2cc(O)ccc2C1c1ccncc1 (stereo unspecified),-2%,-1%,?
Cc1cnc(CNc2ccnc(-c3ccccc3Cl)n2)cn1,-1%,-3%,.
CCOC(=O)c1c(NC(=O)CSc2nc3c(c(=O)n(C)c(=O)n3C)n2C(C)C)sc(C)c1C,0%,0%,?
Cc1cccc(C)c1C(OCCN(C)C)C1CCCCC1 (stereo unspecified),-1%,.,8
O=C(Cn1ncc2c(=O)oc3ccccc3c21)NCC1CCCO1 (stereo unspecified),5%,.,-119*
CCCCCNCCCCC,-2%,-7%,.
c1cn(-c2ccnc(-c3ccc4c(c3)OCO4)n2)cn1,.,29%,.
SMILES,12-hLO inh,15-hLO-2 inh,PNC inhibitor
Cc1ccnc(NC(=O)C2CCC(CNc3c(N4CCCC4)c(=O)c3=O)CC2)c1 (stereo unspecified),-5%,-3%,-19
O=C(c1ccc(Cn2cc(Br)cn2)o1)n1cccn1,-7%,-20%[11.4 µM],-83*
CCCCNC(=O)CN1CCC2(O)CCCCC2C1c1ccccc1OC (stereo unspecified),0%,-4%,38
CCOC(=O)N1CCN(C(=O)c2cc(-c3ccc(OCC)cc3)nc3ccccc23)CC1,-12%,1%,-95*
CCN1C(=O)N[C@@H](c2cccc(C(F)(F)F)c2)C(C(=O)OC)=C1C,-4%[11.4 µM],.,.
O=C(NC1CCCc2ccccc21)c1cccnc1 (stereo unspecified),1%,-7%,-24
Cc1ccc(N=c2ssnc2Cl)cc1,28µM*,?,?
O=C(CSc1nnc(-c2ccncc2)n1Cc1ccco1)N1c2ccccc2Sc2ccc(Cl)cc21,2%,.,-100*
COC(=O)C(CC(C)C)NC(=O)c1ccc(F)cc1 (stereo unspecified),4%,0%,?
Cn1c(=O)c2c(nc(/C=C\c3cccc(Cl)c3)n2C)n(C)c1=O,-2%,-6%,.
CC12CCC3C(CC3(C)C)C(C)(CCC1=O)O2 (stereo unspecified),3%,-1%,.
CCC1(CC)Cc2ccccc2-c2nc(NCCO)[nH]c(=O)c21,0%,.,-100*
CCCc1ccc(/C=C2\C(=O)c3ccccc3C(O)=C2C(=O)OCC)cc1,-22%,6.3µM*,?
COc1ccc(NC2c3ncccc3C(=O)N2Cc2ccccc2)c(OC)c1 (stereo unspecified),-5%,.,-100*
O=c1c2ccccc2n2c(-c3ccc(C(F)(F)F)cc3)nnc2n1Cc1ccccc1,1%,.,25
CC(C)(C)c1cc(C(c2cccnc2)N2CCN(CCO)CC2)cc(C(C)(C)C)c1O (stereo unspecified),-2%,19%,3
Cc1ccc(C2(C)NC(=O)N(CC(=O)Nc3cc(S(=O)(=O)N4CCOCC4)ccc3C)C2=O)cc1 (stereo unspecified),-4%,.,-115*
COc1ccc(OCC(=O)NNC(=O)c2cccs2)cc1,6%,.,53
Cc1nn(-c2ccccc2)c(C)c1/C=N/NC(=O)c1cc(-c2ccc(Br)s2)[nH]n1,-1%,19%,-27
O=C(CSc1nnc(-c2ccncc2)n1-c1ccc(F)cc1)NNC(=O)c1cccc(O)c1,-2%,.,-13
CC1=C(C(=O)OCc2ccccc2)C(c2ccc(C3CCCCC3)cc2)NC(=O)N1CCCCCC(=O)O (stereo unspecified),-3%,25µM*,.
O=C(c1ccc(Cl)cc1)c1nnc(-c2ccncc2)o1,-1%,-1%,-82*
O=[N+]([O-])c1ccc(NC(=S)NCCc2ccccc2)cc1,-3%,.,-23
CCCNC(=O)NC(=O)CN1C(=O)NC(C)(c2ccc(C)cc2)C1=O (stereo unspecified),-3%,-4%,19
CN(C)S(=O)(=O)c1ccc(C(=O)OCc2ccc(C#N)cc2)cc1,2%,-5%,?
SMILES,12-hLO inh,15-hLO-2 inh,PNC inhibitor
CC(=O)N1CCN(c2ccc(NC(=O)c3ccc(C(C)(C)C)cc3)cc2)CC1,-3%,5%[11.4 µM],?
O=Cc1cn(CC(=O)N2CCCc3ccccc32)c2ccccc12,1%,.,-100*
COc1ccc(-c2[nH]c(-c3ccc(SC)cc3)nc2SCC(=O)Nc2nccs2)cc1,-2%,.,10
CCn1c(CCCOc2ccc(Cl)cc2Cl)nnc1SCC(=O)Nc1cccc(F)c1,-8%,-1%,4
CCC1CCCCN1C(=O)CSc1nnc(-c2c[nH]c3ccccc23)o1 (stereo unspecified),-1%,-14%,-19
CCOC(=O)c1sc(/N=C/N(C)C)nc1C,4%,.,30
CCCCc1nc2c(c3c1C[C@H](C)OC3)CN(C(=O)c1ccco1)CC2,-2%[11.4 µM],.,.
c1ccc(CNc2nc(-c3ccc4c(c3)OCO4)nc3ccccc23)cc1,.,45%,.
CCOC(=O)C1=C(C)NC(C)=C(C(=O)OCC)C1c1cc2ccc(C)cc2[nH]c1=O,?,16%,-111*
CCCc1cc(=O)[nH]c(SCC(=O)Nc2c(C)cccc2C)n1,11%,-1%,16
COc1ccc(C(=O)N2CCC3(CC2)CN(CC(C)C)C3)cc1,1%,9%,.
COc1ccc(N=C(NN)c2ccc3ccccc3n2)cc1,-2%,.,-14
